The list is a sample of the results.
aSyn 5UTR act = Activators via SNCA 5'UTR binding, MLPCN | alpha-synuclein 5'UTR reporter, activators screen | activity score, % (tested at 7.5 µM), hits read low | 300,000 tested, 7.1% active | AID 1814, 2009; in the data active = activity score below about -60%
Hits are given with their value; – = inactive.

SMILES	aSyn 5UTR act
Cc1cccc2[nH]c(-c3ccc(NC(=O)c4ccco4)cc3)nc12	-225
CCN(CC)c1nc(C)nc2c1cnn2CCc1ccccc1	-185.4
O=C(Nc1ccc(N2CCCCC2)cc1)c1cccnc1	-148.9
Nc1ccc(C(=O)Nc2nccs2)cc1	-87
CCO[C@@H]1OC(C(=O)Nc2ccccc2)=C[C@H](c2coc3ccccc3c2=O)[C@H]1CCCO	–
O=C(O)CC1=C(Nc2ccccc2)C(=O)N(c2ccccc2)C1c1ccc(Br)cc1 (configuration not stated)	-104.5
CC(C)c1nc(C#N)c(NN)o1	-127.2
CCCC(=O)NC(c1ccc(OC)cc1)c1ccc2cccnc2c1O (configuration not stated)	–
O=[N+]([O-])c1ccc(O)c(C=Nc2ccc3c(c2)OCO3)c1	-86.4
COc1ccccc1C(=O)COC(=O)c1ccccc1O	-104.3
S=C(Nc1ccc(Nc2ccccc2)cc1)NN1CCOCC1	-99
Cc1cc(C(=O)N/N=C/c2cc(Br)ccc2OC(=O)c2ccccc2Cl)n[nH]1	–
Cc1ccc(C=Nc2ccccc2C(=O)Nc2ccccc2)cc1	-77
COc1cc(/C=N/NC(=O)CNc2n[nH]c(=O)[nH]c2=O)ccc1OCc1ccccc1	-75
CN(N=Nc1ccc([N+](=O)[O-])cc1)c1ccccc1	-112
O=C(c1ccc(F)cc1)c1cnc(Nc2ccccc2)s1	-161.4
Fc1ccc(CO/N=C2\CCCc3nonc32)cc1	-90.6
Clc1cccc(/C=N\Nc2nccs2)c1	-168.3
CCCc1ccc2oc(C(=O)NCCc3cnn(C)c3)c(C)c2c1	-181.9
Cn1c(NCc2ccco2)nc2ccccc21	-102
Cc1ccc(S(=O)(=O)N2CCCCC2)cc1NC(=O)c1ccc2ccccc2n1	-121.9
O=C(/C=C/c1ccccc1[N+](=O)[O-])c1ccccc1Br	-79
COC(=O)c1ccc(/C=C/C(=O)c2cccc(OC)c2)cc1	-71
CCc1ccc(C2=NN(S(C)(=O)=O)C(c3cccs3)C2)cc1 (configuration not stated)	-92
Cc1ccc(-c2cc(C(=O)NCC3CCCO3)no2)cc1 (configuration not stated)	-76
SMILES	aSyn 5UTR act
Cc1ccc(C(=O)Nc2ccn(Cc3ccc(F)cc3)n2)o1	-65.4
Cc1ccc(-c2nc(C#N)c(NCc3cccc4c3OCO4)o2)cc1	-65.8
CC1CCN(c2ccc(C(=O)NCc3cccs3)cn2)CC1	-106
CCOc1ccc2nc(N3CCOCC3)nc(C)c2c1	-178
Cc1nc(NC(=O)c2ccccc2)sc1-c1csc(Nc2ccc(F)cc2)n1	-93.9
COc1ccc2c(c1)[nH]c1c(=O)n(/N=C/C3C(C)C=C(C)CC3C)c(=O)[nH]c12 (configuration not stated)	–
CN(C)C(CNC(=O)c1cc2ccccc2oc1=O)c1ccccc1 (configuration not stated)	-162
CCN(CCO)c1ccc(N=Nc2cc(C)[nH]n2)cc1	–
Cc1nc2ccc(NC(=O)N3CCCCC3)cc2s1	-106
O=C(CCc1nnc(C2(c3ccc(Cl)cc3)CCC2)o1)N1CCCC1	-72
O=c1cc(-c2ccc(O)cc2)oc2ccc(O)cc12	-151.3
CN(C)Cc1c(C(=O)N/N=C/c2ccc(OCc3c(F)cccc3Cl)cc2)nnn1-c1nonc1N	-76.0
CCC(=O)Nc1ccc(OCc2nc3ccccc3s2)cc1	-124.7
CC(/C=N/NC(=O)c1cccc(F)c1)=C\c1ccccc1	-254.5
CCC(C)NC(=O)CCC(=O)Nc1ccc2nc(N3CCOCC3)cc(C)c2c1 (configuration not stated)	-86
Oc1[nH]c2ccccc2c1C=Nc1ccc2c(c1)OCCO2	-76.0
COc1cccc(C(=O)Nc2ccc(-c3nc4ccccc4o3)c(O)c2)c1	-115
Cc1nc2ccc(NC(=S)NC3CCCCC3)cc2nc1C	-172.5
CSc1nc2ccc3nc(NC(=O)c4cccs4)sc3c2s1	-370
O=C(/C=C/c1cccs1)Nc1ccc(N2CCOCC2)c(S(=O)(=O)Nc2ccccc2Cl)c1	-139
O=C(Nc1ccc([N+](=O)[O-])cc1)C(Cc1ccccc1)N1C(=O)c2cccc3cccc(c23)C1=O (configuration not stated)	–
C(=N\Nc1nccc(-c2cccnc2)n1)/c1ccccc1	-108.0
COc1ccc(/C=C2/SC(=O)NC2=O)cc1	-117.5
O=C(NCCSc1ccccc1)c1ccc(CN2CCOCC2)cc1	-126.2
c1ccc(C2CCC3(CC2)Oc2ccccc2C2CC(c4cccnc4)=NN23)cc1 (configuration not stated)	-85.6
SMILES	aSyn 5UTR act
Cc1ccc(NC(=O)/C(Cl)=C/c2ccccc2)cc1C	-156
Cc1c(C)c2ccc(OCC(=O)Nc3ccccn3)c(C)c2oc1=O	–
Cc1ccc(/C(=N/Nc2ncnc3ccccc23)C(=O)O)cc1	-69.0
COc1ccccc1OCc1cc(C(=O)N(C)CCC2CCCCO2)no1 (configuration not stated)	-96.5
CCc1nc2oc3ccc(C)cc3c(=O)c2cc1C(=O)OC	-201
CNC(C)C#Cc1ccc2oc3cc(C)c(C)cc3c(=O)c2c1 (configuration not stated)	-195.6
Cc1cccc(-n2c(SCC(=O)Nc3ncc(Cl)cc3Cl)nc3ccccc32)c1	–
CS(=O)c1ccccc1-c1nc(-c2cccc(Cl)c2)no1 (configuration not stated)	-143.8
COc1ccc(Cc2nc(-c3ccc(NC(=O)c4cccnc4)cc3)no2)cc1	–
CN(C)c1ccc(NC(=O)c2ccc3nc[nH]c3c2)cc1	-126
COCn1c(-c2ccc(OC)c(OC)c2)nc2ccccc21	-105.6
COc1ccc(/C(C)=N/N2C(=O)c3ccccc3NC2c2ccc(O)c(OC)c2)cc1 (configuration not stated)	-66
O=C(Nc1ccc(O)c2c(=O)cc(-c3cccc(Cl)c3)oc12)c1cccc(Cl)c1	–
Cc1cccn2c(CN(C)CCC3CCCCO3)c(C(=O)N3CCCCC3)nc12 (configuration not stated)	-69
CCC(=O)Nc1ccc(NC(=O)c2ccccn2)cn1	-87.8
COc1cc(C(=O)Nc2ccc(C)cc2)c2ccccc2n1	–
Cc1cc(C)c2nc(NC(=O)c3cc(C)on3)sc2c1	-89
O=C(NC(=S)Nc1ccc2oc(-c3cccnc3)nc2c1)c1cccc(Cl)c1	-115.0
Cc1ccc(C(=O)CC(=O)c2ccc(C(C)(C)C)cc2)cc1	-112.8
Cc1cc(O)ccc1N/C=C(\C#N)c1nc2ccccc2o1	-141
CCCn1cnc2cc(NC(=O)c3cccs3)ccc21	-112.6
O=C(Cc1ccccc1)Nc1nc2ccccc2s1	-102.2
Cc1nc2ccc(NC(=O)Cc3ccsc3)cc2s1	-108
Cc1ccsc1C(=O)Nc1ccc(OCc2ccccc2)cc1	-190.8
CCCC(=O)Nc1nc2ccc(OC)cc2s1	-132.8
SMILES	aSyn 5UTR act
Cc1noc(C(=O)Nc2cccc(Cl)c2)c1Cl	-78.6
CCCCCCCCC[n+]1cccc2c3ccccc3ccc21	–
COc1ccc(NC(=O)n2nc(OC(=O)c3cccs3)cc2N)cc1	-84.2
O=C(Nc1ccsn1)c1ccc(Cl)cc1Cl	-161.7
O=C(N/N=C/c1ccccc1Cl)c1[nH]c2ccc(Br)cc2c1-c1ccccc1	–
N/C(=N\OC(=O)c1ccccc1F)c1ccc([N+](=O)[O-])cc1	-151.4
CCCCN(C)C(=O)c1cc2cc3ccc(OC)cc3nc2o1	-114
Cc1csc(NC(=O)Nc2ccc(Cl)cc2)n1	-114.8
CN(C(=O)c1cccnc1)c1nnc(-c2ccccn2)s1	-97.9
CN(C)N1C(=O)/C(=C/c2ccco2)SC1=Nc1ccccc1	-63.6
O=C1C(=O)c2ccc(-c3ccccc3)cc2-c2ccccc21	–
CCc1ccc(NC(=S)Nc2cccc3cnccc23)cc1	-87
O=c1nc2sc3ccccc3n2c(=O)n1-c1cccc(Cl)c1	-169
Cc1ccc(NC(=O)c2ccc(OC(=S)N3CCOCC3)cc2)cc1	-75
O=c1c2ccccc2nnn1COc1cccc(Cl)c1	-107.4
